This is an account of results in the supplement of paper PMC12636033.

± gives the standard deviation of the averaged measurements. Whole data set: some 33,000 sequences, median “E-score (rank enrichment, -0.5 to 0.5)” near -0.0028, cut for the highest 2% near 0.23. Shown is part of a subset that was picked to be rich in the highest values.

The assay concerns 2Sb-muMax20 (muMax20 with two 1,3-bis(methyl)benzene Cys staples, A13C/A17C and Q88C/A92C, C-terminal Lys). As to the kind of experiment: PBM 8-mer E-score (E-score (rank enrichment, -0.5 to 0.5)); higher = stronger preferential binding. As to the method:
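Protein binding microarray (universal PBM chip covering all 10-mers in fixed probe flanks) with chemically synthesized human Max(13-93) bHLH-LZ analogs (not full-length Max) bearing noncanonical residues (hArg, Tha, Aib, Nle at 65) and aromatic Cys staples. Read-out per 8-mer (and its reverse complement): E-score (rank-based enrichment, -0.5 to 0.5) and Z-score of median probe intensity.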
Consider AAATACAT, for which the “PBM 8-mer E-score” value was determined as 0.241 ± 0.058. Take CGTCCACG: the “PBM 8-mer E-score” value is -0.0278 ± 0.092. The value for GACGAGGA was -0.0396 ± 0.053; that for ACGATGAG was 0.0498 ± 0.025; that for CCGCGCGC was 0.01 ± 0.0081.

As to TTAATTAA, the “PBM 8-mer E-score” value is 0.281 ± 0.08. The same measure for AACAATTA: 0.2791 ± 0.0017; for AATTGAAA: 0.272 ± 0.014; for CGGTGTAA: -0.0426 ± 0.082.

In the case of AGTATATA, the “PBM 8-mer E-score” value came out at 0.334 ± 0.041.

In the case of AGACCGCC, the “PBM 8-mer E-score” value came to -0.0551 ± 0.0086. As for AACGTACA, the “PBM 8-mer E-score” value amounted to 0.0315 ± 0.031.

Turning to ACTTCATA, the “PBM 8-mer E-score” value was 0.0718 ± 0.0033. The same measure for ACAGCAAG: 0.24 ± 0.03. In the case of ATAACCTG, the “PBM 8-mer E-score” value came to 0.113 ± 0.024. On to CATTTATA, for which the “PBM 8-mer E-score” value is 0.137 ± 0.013.

In the case of AAGGTACT, the “PBM 8-mer E-score” value turned out to be -0.0359 ± 0.027.

Turning to AATACGTA, the “PBM 8-mer E-score” value is 0.231 ± 0.019. The value for GATAATAA was 0.191 ± 0.037. As to CTATTATA, the “PBM 8-mer E-score” value was 0.0823 ± 0.013. The same measure for AAGGCCGA: -0.0488 ± 0.013.

With GCACACAA, the “PBM 8-mer E-score” value is 0.233 ± 0.012. The value for AGGGCGGG was 0.272 ± 0.091; that for AACACAAG was 0.141 ± 0.016.

Turning to ACGATCTG, the “PBM 8-mer E-score” value was -0.0575 ± 0.048.

On to ACATTCTC, for which the “PBM 8-mer E-score” value is -0.0346 ± 0.019. Take CAGCCATC: the “PBM 8-mer E-score” value is 0.0539 ± 0.04.

As for CCACGTAG, the “PBM 8-mer E-score” value was determined as -0.0491 ± 0.031. With ATTTTACG, the “PBM 8-mer E-score” value was 0.126 ± 0.054.

Turning to GTTTCTTA, the “PBM 8-mer E-score” value was found to be 0.0179 ± 0.046. The value for ACTATAGG was -0.00711 ± 0.032; that for CCACGCGA was 0.0259 ± 0.0059; that for GCCCACAC was 0.0967 ± 0.059.

Turning to TACATGTA, the “PBM 8-mer E-score” value amounted to 0.238 ± 0.06. Consider AGTGGGAG, for which the “PBM 8-mer E-score” value is -0.0115 ± 0.017.

Take CTTCATAC: the “PBM 8-mer E-score” value stood at 0.0955 ± 0.029. With CATACAAC, the “PBM 8-mer E-score” value turned out to be 0.254 ± 0.0055. The same measure for ATATCATG: 0.178 ± 0.016; for AATACGCT: 0.188 ± 0.045; for ACGTGAAC: 0.0297 ± 0.012. Consider ATGGGGGG, for which the “PBM 8-mer E-score” value turned out to be -0.078 ± 0.064. The same measure for ATATCTTA: 0.124 ± 0.0016; for GAATGCTA: -0.216 ± 0.036.

In the case of GATCGAGA, the “PBM 8-mer E-score” value is -0.0884 ± 0.04.

As for TATTGGAA, the “PBM 8-mer E-score” value was 0.0585 ± 0.0063. With ATAGCAAT, the “PBM 8-mer E-score” value was determined as 0.234 ± 0.05. The value for CGCCCCCC was -0.286 ± 0.14. The same measure for ACCGGCGT: -0.189 ± 0.05; for ACCATAAG: 0.0575 ± 0.0016.

Regarding GCACTAGC, the “PBM 8-mer E-score” value is 0.109 ± 0.017.

On to ACTGCGCC, for which the “PBM 8-mer E-score” value was determined as -0.18 ± 0.0093. On to CAACAGAC, for which the “PBM 8-mer E-score” value was 0.0401 ± 0.00088. The same measure for GCCCTGTA: 0.032 ± 0.063. The value for ACAAACTA was 0.152 ± 0.048; that for GCTCCGTA was -0.181 ± 0.026.
